# Tests used:
# Experiment in all cases: DAPPL (digital affinity profiling via proximity ligation, sequencing); 10 mM Tris-HCl pH 7.5, 50 mM NaCl, 1 mM DTT, 4% glycerol, room temperature, 30 min; GST-TFs on glutathione beads, 16-mer random dsDNA library, 0.1% formaldehyde crosslink after washing; high values mean tight binding
# FEV = molecular target: T1, FEV (Homo sapiens, UniProt Q99581 1-238); conditions: protein: recombinant; tags: N-terminal GST; dsDNA, one strand shown
# T1 sequence: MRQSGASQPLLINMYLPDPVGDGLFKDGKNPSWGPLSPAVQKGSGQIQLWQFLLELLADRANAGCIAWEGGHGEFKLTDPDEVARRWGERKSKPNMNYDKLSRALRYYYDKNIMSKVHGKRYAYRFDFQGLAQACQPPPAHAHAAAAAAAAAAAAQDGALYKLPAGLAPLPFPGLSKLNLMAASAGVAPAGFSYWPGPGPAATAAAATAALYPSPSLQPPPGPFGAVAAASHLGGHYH
# Method in brief: (§1)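 Human transcription factors fused to GST were expressed in yeast, captured on glutathione beads, given DNA barcodes and pooled with a GST-only negative control. Pools were incubated with 200 nmole of a 16-mer random double-stranded DNA library in Tris/NaCl/DTT/glycerol buffer at room temperature for 30 min. They were then washed, crosslinked with 0.1% formaldehyde, proximity-ligated (BsaI/T4 ligase, 1 h, 37 °C), PCR-amplified and sequenced on an Illumina NextSeq500. Binding signal is each 6-mer's read frequency for a factor divided by its frequency for the GST control.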
# ETV5 = ETV5 (Homo sapiens, UniProt P41161 1-510); conditions: protein: recombinant; tags: N-terminal GST; dsDNA, one strand shown
# Method in brief: as §1
# HSF1 = HSF1 (Homo sapiens, UniProt Q00613 1-529); conditions: protein: recombinant; tags: N-terminal GST; chain copies: 3; dsDNA, one strand shown
# Method in brief: as §1
# SPIC = molecular target: T2, SPIC (Homo sapiens, UniProt Q8N5J4 1-248); conditions: protein: recombinant; tags: N-terminal GST; dsDNA, one strand shown
# T2 sequence: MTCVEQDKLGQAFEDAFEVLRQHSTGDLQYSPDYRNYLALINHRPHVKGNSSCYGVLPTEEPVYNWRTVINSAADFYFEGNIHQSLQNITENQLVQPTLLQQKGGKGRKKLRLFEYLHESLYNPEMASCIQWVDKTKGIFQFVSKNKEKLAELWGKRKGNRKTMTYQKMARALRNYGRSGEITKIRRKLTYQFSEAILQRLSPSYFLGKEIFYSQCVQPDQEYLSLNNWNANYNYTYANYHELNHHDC
# Method in brief: as §1
# ELF4 = ELF4 (Homo sapiens, UniProt Q99607 1-663); conditions: protein: recombinant; tags: N-terminal GST; dsDNA, one strand shown
# Method in brief: as §1
# ELK4 = molecular target: T3, ELK4 (Homo sapiens, UniProt P28324-2 1-405); conditions: protein: recombinant; tags: N-terminal GST; dsDNA, one strand shown
# T3 sequence: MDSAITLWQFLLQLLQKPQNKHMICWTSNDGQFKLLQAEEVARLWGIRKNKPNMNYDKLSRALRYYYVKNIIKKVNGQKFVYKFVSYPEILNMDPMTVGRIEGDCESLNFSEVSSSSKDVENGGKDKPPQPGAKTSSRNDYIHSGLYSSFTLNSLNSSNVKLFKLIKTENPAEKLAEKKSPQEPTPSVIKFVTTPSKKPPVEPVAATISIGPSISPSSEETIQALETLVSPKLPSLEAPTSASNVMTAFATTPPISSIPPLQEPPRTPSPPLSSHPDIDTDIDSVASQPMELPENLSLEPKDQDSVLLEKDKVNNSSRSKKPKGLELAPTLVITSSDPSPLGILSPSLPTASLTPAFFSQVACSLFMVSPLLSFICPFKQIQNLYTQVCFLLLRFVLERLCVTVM
# Method in brief: as §1
# ETV2 = molecular target: T4, ETV2 (Homo sapiens, UniProt O00321 1-342); conditions: protein: recombinant; tags: N-terminal GST; dsDNA, one strand shown
# T4 sequence: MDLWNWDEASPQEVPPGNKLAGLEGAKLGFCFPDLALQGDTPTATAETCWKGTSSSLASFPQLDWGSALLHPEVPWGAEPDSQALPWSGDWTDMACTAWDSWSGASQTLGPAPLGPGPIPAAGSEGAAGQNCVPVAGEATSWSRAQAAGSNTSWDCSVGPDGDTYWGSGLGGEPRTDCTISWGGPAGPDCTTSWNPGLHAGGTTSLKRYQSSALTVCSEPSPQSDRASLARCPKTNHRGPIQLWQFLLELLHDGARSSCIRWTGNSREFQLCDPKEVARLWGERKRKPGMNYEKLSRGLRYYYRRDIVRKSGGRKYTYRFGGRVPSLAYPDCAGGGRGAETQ
# Method in brief: as §1
# ELF3 = molecular target: T5, ELF3 (Homo sapiens, UniProt P78545 1-371); conditions: protein: recombinant; tags: N-terminal GST; dsDNA, one strand shown
# T5 sequence: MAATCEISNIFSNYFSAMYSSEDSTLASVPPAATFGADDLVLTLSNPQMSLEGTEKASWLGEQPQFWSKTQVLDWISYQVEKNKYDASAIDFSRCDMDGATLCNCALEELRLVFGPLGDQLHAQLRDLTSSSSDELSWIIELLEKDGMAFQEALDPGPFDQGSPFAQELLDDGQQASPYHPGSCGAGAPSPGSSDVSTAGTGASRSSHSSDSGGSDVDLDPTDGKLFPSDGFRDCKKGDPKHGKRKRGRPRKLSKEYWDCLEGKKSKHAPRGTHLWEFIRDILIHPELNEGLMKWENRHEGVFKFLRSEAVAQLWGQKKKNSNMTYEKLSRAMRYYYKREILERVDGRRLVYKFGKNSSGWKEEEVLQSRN
# Method in brief: as §1
# CRX = CRX (Homo sapiens, UniProt O43186 1-299); conditions: protein: recombinant; tags: N-terminal GST; dsDNA, one strand shown
# Method in brief: as §1
# ETV1 = ETV1 (Homo sapiens, UniProt P50549 1-477); conditions: protein: recombinant; tags: N-terminal GST; dsDNA, one strand shown
# Method in brief: as §1
# Chain of CRX (O43186 whole entry): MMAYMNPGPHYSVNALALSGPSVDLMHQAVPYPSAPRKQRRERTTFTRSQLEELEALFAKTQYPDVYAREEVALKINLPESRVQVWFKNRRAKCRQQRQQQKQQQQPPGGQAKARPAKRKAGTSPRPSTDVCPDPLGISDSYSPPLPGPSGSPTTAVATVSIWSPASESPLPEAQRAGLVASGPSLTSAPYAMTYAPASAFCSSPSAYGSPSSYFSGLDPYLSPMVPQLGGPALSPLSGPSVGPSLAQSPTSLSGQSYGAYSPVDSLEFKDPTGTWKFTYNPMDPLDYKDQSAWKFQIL
# Chain of HSF1 (Q00613 whole entry): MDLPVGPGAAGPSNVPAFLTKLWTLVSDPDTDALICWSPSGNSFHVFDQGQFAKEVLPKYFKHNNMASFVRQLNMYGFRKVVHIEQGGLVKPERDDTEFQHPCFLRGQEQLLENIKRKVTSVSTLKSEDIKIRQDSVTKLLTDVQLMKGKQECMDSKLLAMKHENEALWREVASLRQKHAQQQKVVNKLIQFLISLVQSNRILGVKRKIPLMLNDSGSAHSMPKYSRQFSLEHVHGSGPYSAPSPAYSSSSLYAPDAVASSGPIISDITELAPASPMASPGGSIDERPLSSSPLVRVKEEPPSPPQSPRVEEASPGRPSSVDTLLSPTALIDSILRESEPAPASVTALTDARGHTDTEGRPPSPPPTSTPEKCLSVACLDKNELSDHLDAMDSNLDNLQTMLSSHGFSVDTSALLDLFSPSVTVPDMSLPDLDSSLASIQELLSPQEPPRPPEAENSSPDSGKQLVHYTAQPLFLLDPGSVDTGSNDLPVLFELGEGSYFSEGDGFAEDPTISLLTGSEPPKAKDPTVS
# Chain of ETV1 (P50549 whole entry): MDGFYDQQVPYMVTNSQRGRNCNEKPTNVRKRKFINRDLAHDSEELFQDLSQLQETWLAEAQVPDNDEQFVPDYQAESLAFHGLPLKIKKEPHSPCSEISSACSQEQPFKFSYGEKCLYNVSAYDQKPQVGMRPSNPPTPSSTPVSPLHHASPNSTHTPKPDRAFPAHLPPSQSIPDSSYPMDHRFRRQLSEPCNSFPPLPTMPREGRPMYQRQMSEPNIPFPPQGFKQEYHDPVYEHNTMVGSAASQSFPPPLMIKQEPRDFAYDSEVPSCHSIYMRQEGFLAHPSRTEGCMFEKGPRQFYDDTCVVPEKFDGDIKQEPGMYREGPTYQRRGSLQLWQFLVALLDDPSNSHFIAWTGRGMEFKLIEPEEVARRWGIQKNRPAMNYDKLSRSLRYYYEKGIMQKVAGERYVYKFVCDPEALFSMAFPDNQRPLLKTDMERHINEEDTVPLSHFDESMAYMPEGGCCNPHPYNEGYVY
# Chain of ELF4 (Q99607 whole entry): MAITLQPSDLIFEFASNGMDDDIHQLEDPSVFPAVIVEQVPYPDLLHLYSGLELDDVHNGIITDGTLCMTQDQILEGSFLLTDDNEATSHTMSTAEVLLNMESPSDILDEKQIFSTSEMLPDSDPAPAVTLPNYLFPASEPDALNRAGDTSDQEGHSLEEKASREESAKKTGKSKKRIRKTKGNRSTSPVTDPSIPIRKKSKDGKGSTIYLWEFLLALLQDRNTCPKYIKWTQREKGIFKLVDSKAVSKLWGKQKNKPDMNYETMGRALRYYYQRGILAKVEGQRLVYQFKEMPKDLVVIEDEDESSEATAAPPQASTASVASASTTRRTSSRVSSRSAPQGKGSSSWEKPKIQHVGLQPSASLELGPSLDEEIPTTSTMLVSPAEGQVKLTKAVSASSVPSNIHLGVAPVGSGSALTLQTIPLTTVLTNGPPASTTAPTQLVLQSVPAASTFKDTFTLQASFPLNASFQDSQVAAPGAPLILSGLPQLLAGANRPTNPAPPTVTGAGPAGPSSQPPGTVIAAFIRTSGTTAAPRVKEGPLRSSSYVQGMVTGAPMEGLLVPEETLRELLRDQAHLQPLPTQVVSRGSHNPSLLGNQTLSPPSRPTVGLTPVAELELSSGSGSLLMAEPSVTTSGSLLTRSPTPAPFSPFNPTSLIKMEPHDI
# Chain of ETV5 (P41161 whole entry): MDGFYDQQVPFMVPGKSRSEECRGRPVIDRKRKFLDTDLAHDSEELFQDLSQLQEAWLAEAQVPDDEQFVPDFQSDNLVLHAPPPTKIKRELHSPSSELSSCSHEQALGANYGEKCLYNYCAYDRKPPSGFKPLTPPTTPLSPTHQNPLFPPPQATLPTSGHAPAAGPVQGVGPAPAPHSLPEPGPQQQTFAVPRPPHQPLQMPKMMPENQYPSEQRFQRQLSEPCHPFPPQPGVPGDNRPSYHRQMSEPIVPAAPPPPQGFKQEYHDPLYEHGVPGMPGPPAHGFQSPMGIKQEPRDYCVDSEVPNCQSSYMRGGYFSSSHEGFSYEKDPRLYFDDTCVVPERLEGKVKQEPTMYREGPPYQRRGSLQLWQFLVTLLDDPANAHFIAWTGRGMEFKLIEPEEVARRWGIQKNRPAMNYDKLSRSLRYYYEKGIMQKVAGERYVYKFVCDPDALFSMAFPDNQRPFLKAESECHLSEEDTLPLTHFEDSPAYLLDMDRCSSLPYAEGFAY
sequence,measurement,setting,value
TAAACG,binding signal,FEV,"1.12 fold enrichment (6-mer frequency, TF over GST control)"
same,binding signal,ETV5,"1.07 fold enrichment (6-mer frequency, TF over GST control)"
same,binding signal,HSF1,"1.19 fold enrichment (6-mer frequency, TF over GST control)"
same,binding signal,SPIC,"1.05 fold enrichment (6-mer frequency, TF over GST control)"
same,binding signal,ELF4,"1.13 fold enrichment (6-mer frequency, TF over GST control)"
same,binding signal,ELK4,"1.2 fold enrichment (6-mer frequency, TF over GST control)"
same,binding signal,ETV2,"1.09 fold enrichment (6-mer frequency, TF over GST control)"
same,binding signal,ELF3,"1.07 fold enrichment (6-mer frequency, TF over GST control)"
same,binding signal,CRX,"1.44 fold enrichment (6-mer frequency, TF over GST control)"
same,binding signal,ETV1,"1.13 fold enrichment (6-mer frequency, TF over GST control)"

# Source: paper PMC7862700, “An all-to-all approach to the identification of sequence-specific readers for epigenetic DNA modifications on cytosine”
